# Hits are enriched below; roughly 1.4% of the tested compounds scored in any of these assays.
# Sa RN4220 lethal = S. aureus RN4220 growth inhibition. inhibition, % (test concentration not listed). actives 0.33% (n = 330,000). OD600, 16 h. AID 1259311; in the data active = inhibition above about 85%;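 also: plate controls were untreated cells for no effect and reference antibiotic for full effect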
# SSB-PriA inh = inhibitors of Klebsiella pneumoniae PriA binding to SSB C-terminal tail. inhibition, % at 33 µM. AID 1272365. AlphaScreen SSBct-PriA binding, biotinylated peptide. actives 0.6% (n = 430,000); in the data active = inhibition mostly above about 37%, no sharp cut-off; inactive = mostly below about 20%;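 also: plate controls were negative control peptide for no effect and reference peptide for full effect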
# ugtP null kill = kills S. aureus RN4220 lacking UgtP | AID 1259309 | actives 0.54% (n = 330,000) | growth inhibition, % (no concentration beside the values) | S. aureus RN4220 ugtP deletion, OD600 growth, 16 h; in the data active = growth inhibition above about 68%;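 also: plate controls were untreated wells for no effect and antibiotic for full effect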
# CCHF vOTU inh-1 = CCHFV vOTU protease inhibition. actives 0.55% (n = 370,000). Pep-AMC fluorescence. inhibition, % at 11.5 µM; also: 0% = vehicle wells with enzyme and 100% = no enzyme wells
# Mtb hypoxia inh = Mtb hypoxia fluorescent reporter inhibition; AID 1159583; fluorescence inhibition, % (no concentration beside the values); M. tuberculosis hypoxia-regulated fluorescent reporter, fluorescence; actives 0.1% (n = 300,000); in the data active = fluorescence inhibition mostly above about 23%, no sharp cut-off; inactive = mostly below about 17%
# CCHF vOTU inh-2 = confirmation of CCHF virus vOTU protease inhibitors; shares compounds with CCHF vOTU inh-1; Recombinant CCHFV vOTU, Pep-AMC fluorescence; inhibition, % at 11.5 µM; actives 17% (n = 1,900); AID 686976
# Starred values were filed as active, the others as inactive; x = no result shown. Rule as the data show it, unless noted: active = inhibition above about 30%; inactive = the rest.
SMILES,Sa RN4220 lethal,SSB-PriA inh,ugtP null kill,CCHF vOTU inh-1,Mtb hypoxia inh,CCHF vOTU inh-2
O=C(c1ccco1)N(Cc1cccnc1)c1nc2ccc(Br)cc2s1,x,0.0,x,x,x,x
O=C(/C=C/c1ccc([N+](=O)[O-])s1)N1CCCCC1,69.4,8.4,48.1,32.2*,19.5,32.0*
O=C(Nc1nc(-c2nc3ccccc3s2)cs1)c1nc2ccccc2s1,x,-7.0,x,x,x,x
Cc1[nH][nH]c(=O)c1C(c1c(C)[nH][nH]c1=O)c1cn(Cc2ccc(Cl)c(Cl)c2)c2ccccc12,36.4,24.4,88.0*,55.9*,2.2,8.6
CC(C)(C)C(=O)/C=c1\[nH]c(=O)/c(=C\c2ccc(F)cc2)s1,x,x,x,19.9,x,x
COc1cc(-c2nc3cnccn3c2Nc2ccc3c(c2)OCCO3)ccc1O,2.5,21.9,-0.1,15.2,9.5,x
O=C1N/C(=N/Nc2ccccc2)S/C1=C\c1ccccc1,-13.0,x,-9.7,32.1*,-0.5,9.4
Cn1nc(-c2cccc(NC(=O)Nc3ccc(Cl)cc3Cl)c2)ccc1=O,x,-9.0,x,x,x,x
C=CC[C@@H](CC(=O)N[C@H](CO)Cc1ccccc1)C(=O)N[C@@H](COC(=O)[C@@H](CC=C)CC(=O)OC(C)(C)C)Cc1c[nH]c2ccccc12,x,8.5,x,31.0*,x,-10.8
NC(=S)NNc1cccc2cccnc12,11.9,28.7,14.9,101.2*,6.2,33.6*
O=C1NCCCC2c3cc(O)c4ccccc4c3OC12N1CCCCC1 (centres undefined),x,x,x,92.4*,x,16.4
CCCCCCCCN1C(=O)[C@@H](CC(=O)N2CCN(C(=O)C3CC3)CC2)C[C@@]2(C(=O)OC)C1=C[C@H](C(C)(C)C)O[C@@H]2C,x,x,x,37.7*,x,28.6
O=C(NCC1CC(=O)N(c2ccc3c(c2)OCO3)C1)Nc1cccc(C(F)(F)F)c1 (centres undefined),x,6.0,x,x,x,x
CCCCC[C@@H](C)N1C[C@@H](COCc2ccccc2)Oc2cc(N3CC[C@@H](O)C3)ccc2S1(=O)=O,x,x,x,30.9*,x,-3.8
CC(C)C(N)c1csc(Nc2ccc(C(=O)c3ccccc3)cc2)n1 (centres undefined),x,x,x,36.9*,x,-11.9
CC1(C)CC2CC(C)(CN2C(=O)COC(=O)c2ccccc2C(F)(F)F)C1 (centres undefined),x,-19.7,x,33.3*,x,16.2
COc1ccc(CNC(=O)N2CCC(c3nnc(-c4ccco4)s3)CC2)cc1,x,-6.0,x,x,x,x
COc1ccc(C)cc1S(=O)(=O)N1CCC(n2ccnn2)CC1,x,-13.0,x,x,x,x
CCC(=O)N(C1=C(NC)C(=O)c2ccccc2C1=O)C(C)C,13.1,6.2,-5.8,46.5*,-10.1,23.2
O=C1C=CC(=O)c2c(O)c(N3CCN(CCOCCO)CC3)c(Br)c(O)c21,x,-9.6,x,111.1*,x,103.6*
Oc1ccc(N=Nc2ccccc2)cc1,3.9,-5.7,-7.1,-1.4,6.9,x
O=c1[nH]c(=S)[nH]c2c1C(c1ccc(Br)cc1)c1c([nH]c(=S)[nH]c1=O)O2,4.5,-11.5,14.0,43.4*,-2.7,40.7*
CCOC(=O)c1c(NC(=O)/C(C#N)=C/c2cn(C)c3ccccc23)sc(C)c1C,x,-4.0,x,x,x,x
COC(=O)c1ccsc1NS(C)(=O)=O,x,x,x,30.6*,x,-18.8
Cc1cccc(C)c1OC(=O)Cc1ccccc1,0.0,-13.1,2.6,-2.0,-5.6,x
SMILES,Sa RN4220 lethal,SSB-PriA inh,ugtP null kill,CCHF vOTU inh-1,Mtb hypoxia inh,CCHF vOTU inh-2
COC(=O)[C@]12C[C@H](CC(=O)NCCC(C)C)C(=O)N(Cc3ccc4c(c3)OCO4)C1=C[C@H](C(C)(C)C)O[C@@H]2C,x,x,x,31.8*,x,-2.7
COc1cccc(CNCCc2c[nH]c3ccccc23)c1OCc1ccc(F)cc1,-3.9,28.0,-27.9,-3.7,-3.3,x
CCCCCCN1C[C@H](n2cc(COC(=O)c3ccccc3)nn2)[C@@H](O)C[C@@H]1c1ccc(Cl)cc1,x,x,x,32.4*,x,10.8
COc1ccc(C(=O)CC(=O)C(=O)Nc2cc(C)ccc2C)cc1,-0.1,-2.5,-5.5,16.4,7.7,x
Cc1ccc2c(c1)C(=O)C(=O)N2CCn1c2ccccc2c2nc3ccccc3nc21,x,-10.0,x,x,x,x
C=CCNC(=O)c1cccc2c1C(=O)c1ccc(N3CCOCC3)cc1S2(=O)=O,2.6,5.0,14.0,31.2*,10.9,-7.0
CNC1=C(N(C(C)=O)c2ccc(Br)cc2)C(=O)c2ccccc2C1=O,24.1,7.4,13.3,93.5*,x,72.5*
CC(C)(C)OC(=O)N(Cc1ccccc1)Cc1cccc(OCc2cccc(NC(=O)C3CC3)c2)c1,x,-4.8,x,32.3*,x,-11.0
NC(=O)CC(NC(=O)Cc1ccc(Br)cc1)c1ccc(NCCN2CCCC2)c([N+](=O)[O-])c1 (centres undefined),-1.4,-2.2,0.0,34.5*,8.3,-14.4
Oc1ccc(NCc2ccccc2OCc2ccccc2)cc1,-3.0,-8.1,-15.8,51.4*,1.3,16.9
COc1ccc(OC)c(S(=O)(=O)Nc2ccc(Nc3nc(C)cc(N4CCCCC4)n3)cc2)c1,x,5.0,x,x,x,x
O=C(COc1ccc(Cl)cc1Cl)NCCc1csc(-c2ccc(F)cc2)n1,x,2.0,x,x,x,x
Cc1ccc(NC(=O)C(c2ccccc2)N2CCN(CC(=O)N3CCOCC3)CC2)cc1 (centres undefined),1.7,-0.2,-0.2,33.6*,17.6,-7.3
NC(=O)C1C(=O)c2ccccc2C1(C[N+](=O)[O-])c1ccccc1 (centres undefined),0.3,1.2,-4.6,46.3*,-3.3,-0.9
COc1ccc(NC(=S)N/N=C2\CC(C)(C)Oc3ccc(O)cc32)cc1,x,x,x,2.5,x,x
O=C(Cc1ccccc1)NC1(O)C(=O)c2ccccc2C1=O,x,-2.5,x,23.8,x,x
COc1ccc(OC)c(S(=O)(=O)Oc2ccc(N)c3ccccc23)c1,6.6,-13.2,-7.1,29.8*,2.1,-13.8
O=C(O)c1cccc(-c2ccc(C=NNC(=O)c3cccnc3)o2)c1,x,-12.2,x,x,x,x
CCn1c(=O)c(C(=O)CN(C)CC(=O)Nc2cccc(F)c2)c(N)n(Cc2ccccc2)c1=O,0.7,-7.2,-0.7,29.9*,13.4,-16.2
Cc1nnc(N/N=C/c2cc([N+](=O)[O-])c(N3CCC(C)CC3)cc2N2CCC(C)CC2)n1N,x,x,x,96.2*,x,-3.4
CCCCC[C@@H]1C=C(C(=O)O)[C@H](c2cccc(C)c2)N1S(=O)(=O)c1ccc(C)cc1,20.4,-1.9,5.2,31.9*,-3.8,5.1
CCOc1ccc(NC(=O)C2CCN(c3cc(OC)ncn3)CC2)cc1,x,-5.0,x,x,x,x
COc1ccc(Cl)cc1S(=O)(=O)Cc1nc(-c2ccc3c(c2)OCO3)no1,x,-12.0,x,x,x,x
